Potency and affinity values are given separately. Records with an inconclusive call do not appear. Calls of active or inactive are those of the source. How the calls were made is not given here.

This is an account of results in PubChem BioAssay AID488815 (Broad Institute, 2010).

The experiment deals with CAAX prenyl protease 1 (Saccharomyces cerevisiae (strain ATCC 204508 / S288c)) (UniProt P47154). Description: yeast CAAX protease Ste24 inhibition – biochemical, S. cerevisiae, plate reader, cherry-pick, dose response (AID 488815).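 Further: 0% = neutral control wells and -100% = no enzyme wells.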 The following applies: series mostly up to 10 µM; activity change, negative = inhibition: at the top concentration.
Sequence of CAAX prenyl protease 1 (Saccharomyces cerevisiae (strain ATCC 204508 / S288c)) (P47154 whole entry, looked up): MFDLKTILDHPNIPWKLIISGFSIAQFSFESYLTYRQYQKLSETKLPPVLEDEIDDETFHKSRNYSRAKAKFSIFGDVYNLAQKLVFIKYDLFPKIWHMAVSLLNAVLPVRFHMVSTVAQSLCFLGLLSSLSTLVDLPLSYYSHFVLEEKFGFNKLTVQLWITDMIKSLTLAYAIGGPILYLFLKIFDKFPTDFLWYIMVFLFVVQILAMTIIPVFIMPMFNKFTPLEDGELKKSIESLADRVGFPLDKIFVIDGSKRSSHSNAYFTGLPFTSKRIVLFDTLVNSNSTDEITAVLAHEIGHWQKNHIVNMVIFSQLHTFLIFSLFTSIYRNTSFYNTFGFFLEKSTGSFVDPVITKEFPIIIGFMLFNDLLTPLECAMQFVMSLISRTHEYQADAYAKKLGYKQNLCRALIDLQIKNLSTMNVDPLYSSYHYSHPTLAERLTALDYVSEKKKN
Regarding `COc1ccc(-c2nc3ncccc3o2)cc1NC(=O)c1ccco1`, the “activity change, negative = inhibition” value was 23.7% (inactive).

Turning to `CCOC(=O)c1c(NC(=O)c2cccc(N3C(=O)CCC3=O)c2)sc(C)c1C`, the “activity change, negative = inhibition” value is 10.5% (inactive).

Consider `CN1c2ccc(C=O)c3c(C=O)ccc(c23)N(C)C1(C)C`, for which the “activity change, negative = inhibition” value is 16.1% (inactive).

In the case of `O=C(c1cc(-c2ccccc2)nc2ccccc12)N1CCN(c2ccccn2)CC1`, the “activity change, negative = inhibition” value is 15.8% (inactive).

With `c1cnn(Cc2cnc(N3CCOCC3)s2)c1`, the “activity change, negative = inhibition” value is 11% (inactive).

Turning to `C=C(C)C1(O)OC(=O)C=C1OC` (stereo not given), the “activity change, negative = inhibition” value was 21.2% (inactive).

Turning to `CN(C)S(=O)(=O)c1ccc(NC(=O)/C=C/c2ccccc2Cl)cc1`, the “activity change, negative = inhibition” value was 19.3% (inactive).

For the molecule `NS(=O)(=O)c1ccc(NC(=O)/C=C/c2cn(-c3ccccc3)nc2-c2cccc(Cl)c2)cc1`, the “activity change, negative = inhibition” value was 0.223% (inactive).

Consider `CC(=O)Nc1ccc(Cl)cc1C1COC(=O)C1=N` (stereo not given), for which the “activity change, negative = inhibition” value is 6.14% (inactive).

For `COc1ccc(C(CNC(=O)COc2cc(C)c(Cl)c(C)c2)N2CCCCC2)cc1` (stereo not given), the “activity change, negative = inhibition” value is 8.59% (inactive).

With `COc1ccccc1CC(=O)Nc1ccc2c(C)cc(=O)oc2c1`, the “activity change, negative = inhibition” value is -51.4% (inactive).

For `CCC(COC)NC(=O)CCc1nnc(Cc2cccc(C(F)(F)F)c2)o1` (stereo not given), the “activity change, negative = inhibition” value is 25.7% (inactive).

Consider `CN(C(=O)COC(=O)c1cc([N+](=O)[O-])ccc1Sc1ccccc1)C1CCS(=O)(=O)C1` (stereo not given), for which the “activity change, negative = inhibition” value is 25.6% (inactive).

On to `CC(C)CNC(=O)COc1cccc(C(=O)NCc2ccccc2)c1`, for which the “activity change, negative = inhibition” value was -0.446% (inactive).

Take `Cc1cc(C(=O)N[C@H](c2ccccc2)[C@@]2(C)C[C@@H]2[C@@H](C)C(=O)Nc2ccc3ccccc3c2)n(C)n1`: the “activity change, negative = inhibition” value is 1.69% (inactive).

Turning to `Nc1nnnn1/N=C/c1ccccc1OCc1ccc(Cl)cc1Cl`, the “activity change, negative = inhibition” value was 15.2% (inactive).

For `NC(=NCCCCCCN=C(N)/N=C(\N)Nc1ccc(Cl)cc1)/N=C(\N)Nc1ccc(Cl)cc1`, the “activity change, negative = inhibition” value was 36.9% (inactive).

As for `CC(C)(C)OC(=O)N1CCC(c2cc(=O)n3[nH]cc(C(=O)Nc4ccc(F)c(Cl)c4)c3n2)CC1`, the “activity change, negative = inhibition” value is -30.2% (inactive).

For `CS(=O)(=O)Nc1ccccc1C(=O)NC1CC2CCC1C2` (stereo not given), the “activity change, negative = inhibition” value was 8.71% (inactive).

As for `Cc1cc(C)n(Cc2ccc(NC(=O)c3ccc(COc4ccccc4Br)cc3)cc2)n1`, the “activity change, negative = inhibition” value was 0.75% (inactive).

For `COC(C[C@H](O)C[C@H](O)[C@@H](C)OCc1ccccc1)OC`, the “activity change, negative = inhibition” value is 17.5% (inactive).

Consider `CC1CCN(C(=O)C2CCN(S(=O)(=O)c3ccc(-n4cnnn4)cc3)CC2)CC1`, for which the “activity change, negative = inhibition” value was 16.5% (inactive).

With `Cc1ccc(OCCN2C(=O)C(=O)c3cc(C)ccc32)cc1`, the “activity change, negative = inhibition” value was 14.9% (inactive).

For `c1ccc(CNc2nc(N3CCN(Cc4ccccc4)CC3)nc3ccccc23)cc1`, the “activity change, negative = inhibition” value was 22% (inactive).

As for `C/C(CC1(O)C(=O)Nc2ccccc21)=N\O` (stereo not given), the “activity change, negative = inhibition” value was 50% (inactive).

For the molecule `CC(C)(C)C(=O)C[n+]1ccc(C(N)=O)cc1`, the “activity change, negative = inhibition” value is -13.2% (inactive).

Turning to `CC1(C)CC2CC(C)(CN2S(=O)(=O)c2ccc(N)cc2)C1` (stereo not given), the “activity change, negative = inhibition” value was 3.42% (inactive).

With `COc1cc2ccccc2cc1C(=O)N(CCN(C)C)c1nc2ccc(C)cc2s1`, the “activity change, negative = inhibition” value was 21.9% (inactive).

For `Cc1nc(-c2ccc(Cl)cc2)sc1C1(C)CC(c2ccccc2Br)=NO1` (stereo not given), the “activity change, negative = inhibition” value was 29.5% (inactive).

In the case of `CC1CCc2c(sc(NC(=O)COC(=O)c3ccccc3NCc3ccco3)c2C#N)C1` (stereo not given), the “activity change, negative = inhibition” value was -174% (inactive).

Take `Nc1c(Cl)cc(C2=NCCn3nc4cc(C(F)(F)F)ccc4c32)cc1Cl`: the “activity change, negative = inhibition” value was -4.63% (inactive).

Regarding `COc1ccc(-n2c(SCc3ccc([N+](=O)[O-])cc3)nnc2-c2ccc(C)cc2)cc1`, the “activity change, negative = inhibition” value is -0.524% (inactive).

Consider `CN1C(=O)/C(=C/c2cccc(Cl)c2)Sc2ccc(C(=O)N3CCOCC3)cc21`, for which the “activity change, negative = inhibition” value is 31.2% (inactive).

Turning to `COc1ccc(OCC(=O)NS(=O)(=O)c2ccc(Cl)cc2)cc1`, the “activity change, negative = inhibition” value was 41.8% (inactive).

Take `Cc1ccc(S(=O)(=O)Nc2ccccc2C(=O)NCC2CCCO2)cc1` (stereo not given): the “activity change, negative = inhibition” value is 8.24% (inactive).

On to `Cc1ccccc1OC(C)C(=O)N1CCC(Cc2ccccc2)CC1` (stereo not given), for which the “activity change, negative = inhibition” value was 22.5% (inactive).

With `CC(C)N1CCN(Cc2ccc(OCc3ccccc3)cc2)CC1CCO` (stereo not given), the “activity change, negative = inhibition” value is 15.4% (inactive).

As to `O=C(COC(=O)c1ccc(S(=O)(=O)N2CCCC2)cc1)NCc1ccccc1`, the “activity change, negative = inhibition” value is 33.6% (inactive).

For `CCCCNC(=S)N=Nc1c(O)n(Cc2ccccc2)c2ccccc12`, the “activity change, negative = inhibition” value was 41% (inactive).

As to `O=C(O)CCCC[C@@H]1SC[C@@H]2NC(=O)N[C@@H]21`, the “activity change, negative = inhibition” value is 9.1% (inactive).
